According to ChEMBL document CHEMBL3988442, “University of Dundee, Small-Polar-MMV Screening Library” (2021):
For some of these results: Measured potencies and affinities stand elsewhere.

Experiments:
Parameters in all cases: scale not given: direction of the effect not stated beside the values
[1] = biological target: Protein translocase subunit SecA (Escherichia coli (strain K12)) (UniProt P10408); test: Assay to Identify E. coli SecA ATPase Inhibitors; format: functional; settings: 30 µM
[2] = biological target: T1, Ubiquitin-activating enzyme e1, putative (Leishmania donovani (strain BPK282A1)) (UniProt E9BSI1); test: Leishmania donovani Ubiquitin Activating Enzyme (LdE1); format: functional; settings: 30 µM
T1 sequence (whole entry): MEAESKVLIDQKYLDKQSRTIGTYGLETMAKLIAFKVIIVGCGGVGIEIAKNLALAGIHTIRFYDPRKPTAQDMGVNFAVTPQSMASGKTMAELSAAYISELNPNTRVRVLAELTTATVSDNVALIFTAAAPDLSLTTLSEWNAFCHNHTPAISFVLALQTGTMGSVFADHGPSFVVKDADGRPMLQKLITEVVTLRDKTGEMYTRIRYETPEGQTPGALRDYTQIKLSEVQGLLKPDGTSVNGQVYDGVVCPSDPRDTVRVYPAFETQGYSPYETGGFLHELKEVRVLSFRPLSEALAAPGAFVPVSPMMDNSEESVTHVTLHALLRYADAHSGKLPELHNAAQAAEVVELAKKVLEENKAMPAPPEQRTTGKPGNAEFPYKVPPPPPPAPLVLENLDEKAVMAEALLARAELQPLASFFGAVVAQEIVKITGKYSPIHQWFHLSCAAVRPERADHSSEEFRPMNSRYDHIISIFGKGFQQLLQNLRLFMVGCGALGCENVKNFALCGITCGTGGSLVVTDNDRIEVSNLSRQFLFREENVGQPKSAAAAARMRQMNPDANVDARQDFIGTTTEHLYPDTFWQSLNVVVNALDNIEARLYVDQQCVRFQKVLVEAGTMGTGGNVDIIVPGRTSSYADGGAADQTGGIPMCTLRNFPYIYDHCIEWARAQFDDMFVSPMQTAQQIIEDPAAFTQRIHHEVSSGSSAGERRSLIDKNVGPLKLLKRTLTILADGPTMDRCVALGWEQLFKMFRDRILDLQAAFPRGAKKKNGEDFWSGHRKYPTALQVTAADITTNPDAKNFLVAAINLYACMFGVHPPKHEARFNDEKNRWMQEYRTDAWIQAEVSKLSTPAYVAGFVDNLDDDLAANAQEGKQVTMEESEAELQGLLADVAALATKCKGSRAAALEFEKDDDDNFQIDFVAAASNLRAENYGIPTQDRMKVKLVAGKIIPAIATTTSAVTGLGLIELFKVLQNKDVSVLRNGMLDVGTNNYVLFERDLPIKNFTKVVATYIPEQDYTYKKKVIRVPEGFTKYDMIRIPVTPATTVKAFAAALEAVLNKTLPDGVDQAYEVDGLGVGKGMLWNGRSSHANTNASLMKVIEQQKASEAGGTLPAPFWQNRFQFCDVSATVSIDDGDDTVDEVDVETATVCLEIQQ

[3] = biological target: AMP-activated protein kinase, AMPK (Homo sapiens) (UniProt P54646+O43741+P54619+Q9UGJ0+Q9Y478+Q13131+Q9UGI9); test: AMP-dependent Kinase enzyme assay. An in vitro enzyme assay that detects ADP turnover that is directly proportional to AMPK activity. This uses naive AMPK that is activated during the assay with MK-8722; format: functional; settings: 30 µM
[4] = biological target: Sialic acid-binding Ig-like lectin 9 (Homo sapiens) (UniProt Q9Y336); test: Hs-Siglec9 ALPHAscreen SOP 20170721; settings: 10 µM
Sialic acid-binding Ig-like lectin 9 (Homo sapiens), sequence (Q9Y336 whole entry): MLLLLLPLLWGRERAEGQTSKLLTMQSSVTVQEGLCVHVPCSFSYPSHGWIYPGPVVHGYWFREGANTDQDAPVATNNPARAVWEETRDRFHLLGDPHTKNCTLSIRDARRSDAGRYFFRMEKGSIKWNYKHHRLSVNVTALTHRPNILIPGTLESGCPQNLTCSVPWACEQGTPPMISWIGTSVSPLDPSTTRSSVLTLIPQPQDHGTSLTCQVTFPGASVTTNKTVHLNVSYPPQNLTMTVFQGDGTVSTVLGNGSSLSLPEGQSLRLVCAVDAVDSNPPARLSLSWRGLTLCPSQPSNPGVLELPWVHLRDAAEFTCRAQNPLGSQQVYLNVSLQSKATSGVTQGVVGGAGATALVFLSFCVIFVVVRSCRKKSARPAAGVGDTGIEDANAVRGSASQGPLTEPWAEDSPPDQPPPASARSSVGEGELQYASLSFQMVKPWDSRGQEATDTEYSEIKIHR

[5] = system: Trypanosoma cruzi; test: Trypanosoma cruzi phosphomannomutase and mannose-1-phosphate guanylyltransferase assay; format: functional; settings: 10 µM
[6] = biological target: T2, Arginase-2, mitochondrial (Homo sapiens) (UniProt P78540); test: in vitro enzyme assay to detect the production of urea directly proportional to the activity of Arginase II; format: functional; settings: 33.3 µM; further: in the data most compounds retested in dose-response had high values
T2 sequence (whole entry): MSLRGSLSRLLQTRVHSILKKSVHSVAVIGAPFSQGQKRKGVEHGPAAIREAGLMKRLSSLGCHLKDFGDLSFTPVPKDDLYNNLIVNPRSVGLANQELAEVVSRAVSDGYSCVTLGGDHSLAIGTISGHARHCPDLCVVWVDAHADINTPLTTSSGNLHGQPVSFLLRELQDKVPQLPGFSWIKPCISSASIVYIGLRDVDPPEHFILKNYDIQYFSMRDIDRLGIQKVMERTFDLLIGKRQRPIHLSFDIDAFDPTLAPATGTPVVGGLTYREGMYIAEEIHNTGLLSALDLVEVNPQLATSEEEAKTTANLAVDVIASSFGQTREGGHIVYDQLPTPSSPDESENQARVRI

[7] = biological target: T3, Proteasome subunit beta (Trypanosoma cruzi) (UniProt O96673); test: Trypanosoma cruzi proteasome chymotrypsin-like activity (TcProtChymo) assay.; further: in the data most compounds retested in dose-response had high values; format: functional; settings: 9.37 µM
T3 sequence (whole entry): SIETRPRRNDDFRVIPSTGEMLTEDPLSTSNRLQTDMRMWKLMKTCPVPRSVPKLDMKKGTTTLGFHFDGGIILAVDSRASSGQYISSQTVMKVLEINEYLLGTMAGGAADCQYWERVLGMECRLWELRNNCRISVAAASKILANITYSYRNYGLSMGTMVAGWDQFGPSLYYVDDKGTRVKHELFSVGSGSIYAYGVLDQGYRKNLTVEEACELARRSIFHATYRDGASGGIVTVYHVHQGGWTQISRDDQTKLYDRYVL

[8] = organism: Homo sapiens; test: To identify inhibition of the IFN signalling (Jak-Stat) pathway via expression of an eGFP reporter gene under the control of an IFN-stimulated response element (ISRE) containing MxA promoter.; format: functional; settings: 30 µM
[9] = biological target: T4, Tyrosyl-tRNA synthetase, putative (Trypanosoma cruzi (strain CL Brener)) (UniProt Q4DSP6); test: Trypanosoma cruzi tyrosyl tRNA synthetase (TcYRS) _High Tyrosine SOP; format: functional; settings: 30 µM; further: in the data most compounds retested in dose-response had high values
T4 sequence (whole entry): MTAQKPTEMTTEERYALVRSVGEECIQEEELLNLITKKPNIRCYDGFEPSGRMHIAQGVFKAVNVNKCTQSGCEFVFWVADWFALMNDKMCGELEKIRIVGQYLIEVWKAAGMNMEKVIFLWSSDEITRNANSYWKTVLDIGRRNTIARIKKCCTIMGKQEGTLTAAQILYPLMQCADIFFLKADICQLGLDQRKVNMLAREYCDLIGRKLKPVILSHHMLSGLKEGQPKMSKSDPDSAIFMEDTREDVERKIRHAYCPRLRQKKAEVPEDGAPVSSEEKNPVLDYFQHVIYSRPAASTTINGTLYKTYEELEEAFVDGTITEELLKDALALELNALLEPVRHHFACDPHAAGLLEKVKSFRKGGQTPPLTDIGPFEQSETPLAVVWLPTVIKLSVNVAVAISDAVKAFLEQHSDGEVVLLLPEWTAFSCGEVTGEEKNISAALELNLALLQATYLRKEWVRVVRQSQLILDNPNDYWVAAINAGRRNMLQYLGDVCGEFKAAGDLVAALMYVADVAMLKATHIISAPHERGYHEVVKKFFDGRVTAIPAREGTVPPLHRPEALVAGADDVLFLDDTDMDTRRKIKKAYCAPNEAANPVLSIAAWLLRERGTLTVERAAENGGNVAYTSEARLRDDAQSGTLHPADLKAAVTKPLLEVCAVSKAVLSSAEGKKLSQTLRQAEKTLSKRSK

[10] = biological target: T4, Tyrosyl-tRNA synthetase, putative (Trypanosoma cruzi (strain CL Brener)); test: Trypanosoma cruzi tyrosyl tRNA synthetase (TcYRS) SOP; format: functional; settings: 30 µM
[11] = biological target: Chromo domain-containing protein 1 (Saccharomyces cerevisiae (strain ATCC 204508 / S288c) (Baker's yeast)) (UniProt P32657); test: ScCHD-1 Enzyme Inhibition Assay; format: functional; settings: 30 µM; further: in the data most compounds retested in dose-response had high values
Chromo domain-containing protein 1 (Saccharomyces cerevisiae (strain ATCC 204508 / S288c) (Baker's yeast)), sequence (P32657 whole entry, the tested form may be a part): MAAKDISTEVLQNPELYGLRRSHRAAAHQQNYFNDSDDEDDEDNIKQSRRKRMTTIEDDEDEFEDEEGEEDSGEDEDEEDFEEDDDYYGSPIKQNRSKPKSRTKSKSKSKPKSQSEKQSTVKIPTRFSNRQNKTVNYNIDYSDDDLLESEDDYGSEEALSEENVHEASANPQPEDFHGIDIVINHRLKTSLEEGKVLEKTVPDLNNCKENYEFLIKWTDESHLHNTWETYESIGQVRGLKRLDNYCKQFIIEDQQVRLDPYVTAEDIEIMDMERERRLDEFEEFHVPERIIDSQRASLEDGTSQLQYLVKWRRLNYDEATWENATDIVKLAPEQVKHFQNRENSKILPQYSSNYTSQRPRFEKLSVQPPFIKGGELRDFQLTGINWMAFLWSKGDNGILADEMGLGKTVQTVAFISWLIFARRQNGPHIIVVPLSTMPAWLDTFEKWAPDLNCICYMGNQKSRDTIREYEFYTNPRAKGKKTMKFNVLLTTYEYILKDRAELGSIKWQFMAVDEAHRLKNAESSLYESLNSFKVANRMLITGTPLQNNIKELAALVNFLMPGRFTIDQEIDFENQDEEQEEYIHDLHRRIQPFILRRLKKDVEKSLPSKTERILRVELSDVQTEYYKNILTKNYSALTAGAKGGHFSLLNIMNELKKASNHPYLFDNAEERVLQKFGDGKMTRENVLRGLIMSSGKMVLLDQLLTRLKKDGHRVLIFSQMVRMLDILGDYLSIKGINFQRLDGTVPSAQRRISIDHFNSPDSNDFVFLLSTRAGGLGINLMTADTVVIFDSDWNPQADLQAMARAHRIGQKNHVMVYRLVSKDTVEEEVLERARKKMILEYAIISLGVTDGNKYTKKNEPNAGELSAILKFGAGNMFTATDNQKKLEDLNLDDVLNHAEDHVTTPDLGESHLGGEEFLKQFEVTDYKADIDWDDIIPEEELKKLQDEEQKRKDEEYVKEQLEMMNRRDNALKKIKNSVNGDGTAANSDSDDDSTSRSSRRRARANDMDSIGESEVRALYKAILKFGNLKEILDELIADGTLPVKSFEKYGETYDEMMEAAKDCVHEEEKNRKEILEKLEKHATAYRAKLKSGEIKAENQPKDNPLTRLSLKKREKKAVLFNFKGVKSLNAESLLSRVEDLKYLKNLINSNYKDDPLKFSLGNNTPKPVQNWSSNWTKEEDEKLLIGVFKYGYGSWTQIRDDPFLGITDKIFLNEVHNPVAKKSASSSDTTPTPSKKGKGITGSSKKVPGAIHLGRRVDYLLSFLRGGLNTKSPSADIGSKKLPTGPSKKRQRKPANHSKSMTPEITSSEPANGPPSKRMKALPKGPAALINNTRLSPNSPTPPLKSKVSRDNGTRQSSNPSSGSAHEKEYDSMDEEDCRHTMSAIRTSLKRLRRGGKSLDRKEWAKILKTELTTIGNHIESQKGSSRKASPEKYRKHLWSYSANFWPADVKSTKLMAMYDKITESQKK

Protein translocase subunit SecA (Escherichia coli (strain K12)), sequence (P10408 whole entry): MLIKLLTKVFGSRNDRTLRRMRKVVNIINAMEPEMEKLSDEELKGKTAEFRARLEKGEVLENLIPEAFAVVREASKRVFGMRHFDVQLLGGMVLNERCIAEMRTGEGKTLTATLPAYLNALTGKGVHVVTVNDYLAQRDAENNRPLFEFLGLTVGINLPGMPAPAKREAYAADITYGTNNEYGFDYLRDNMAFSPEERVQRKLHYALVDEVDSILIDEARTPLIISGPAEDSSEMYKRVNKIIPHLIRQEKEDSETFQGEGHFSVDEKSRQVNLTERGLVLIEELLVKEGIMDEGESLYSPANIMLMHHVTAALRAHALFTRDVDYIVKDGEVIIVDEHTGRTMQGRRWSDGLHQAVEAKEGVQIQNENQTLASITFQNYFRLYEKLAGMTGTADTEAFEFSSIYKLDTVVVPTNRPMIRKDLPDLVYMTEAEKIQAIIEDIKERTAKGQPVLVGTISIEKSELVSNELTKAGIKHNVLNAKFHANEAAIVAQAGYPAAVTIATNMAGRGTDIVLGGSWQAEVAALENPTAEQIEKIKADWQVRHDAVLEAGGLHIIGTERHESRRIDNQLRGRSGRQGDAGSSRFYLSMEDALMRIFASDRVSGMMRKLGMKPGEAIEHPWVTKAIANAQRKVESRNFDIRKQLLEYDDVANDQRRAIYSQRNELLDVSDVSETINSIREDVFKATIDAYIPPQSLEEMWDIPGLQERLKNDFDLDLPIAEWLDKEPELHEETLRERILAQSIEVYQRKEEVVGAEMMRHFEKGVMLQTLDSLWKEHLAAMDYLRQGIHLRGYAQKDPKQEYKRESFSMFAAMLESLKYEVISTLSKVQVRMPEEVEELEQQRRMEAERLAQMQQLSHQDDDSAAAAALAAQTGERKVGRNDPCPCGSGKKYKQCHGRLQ

Row | Structure (SMILES) | Percent Effect [1] [%] | Percent Effect [2] [%] | Percent Effect [3] [%] | Percent Effect [4] [%] | Percent Effect [5] [%] | Percent Effect [6] [%] | Percent Effect [7] [%] | Percent Effect [8] [%] | Percent Effect [9] [%] | Percent Effect [10] [%] | Percent Effect [11] [%]
1 | O=C(NCC1CC1)C1=NOC2(CCN(Cc3ccc4c(c3)OCO4)C2)C1 (stereo not given) | -4.9 | 8 | 8.35 | 5 | -2.51 | -50.4 | 11.1 | 0.899 | 0 | -17.5 | -6.02
2 | COc1c(CNC2CCOc3ccccc32)c(C(C)C)nn1C (stereo not given) | -0.153 | -48.6 | -2.39 | 7.95 | 1.58 | 0.924 | 3.95 | 0.812 | 7.92 | 18.3 | -6.55
3 | O=C(CC1CCCO1)NCc1ccccc1Cn1cncn1 (stereo not given) | -2.25 | 15.8 | -5.58 | -5.97 | -7.75 | 4.32 | 9.39 | 3.32 | 4.43 | 23.5 | -2.47
4 | CC(=O)N1[C@H](Cn2cncn2)C[C@@H]2CN(c3ccc(C)nn3)CC[C@@H]21 | -0.849 | 2.6 | 1.33 | 0.483 | 3.83 | 0 | 9.98 | -9.62 | -1.07 | 1.24 | -3.45
5 | COc1ccc(NC(=O)CCC2CCCN(Cc3ncon3)C2)cc1Cl (stereo not given) | -3.35 | 10.7 | -3.08 | 17.1 | 2.82 | 7.81 | 24.8 | -6.37 | 8.2 | 18.5 | 92.7
6 | Cc1ncsc1CCC(=O)NCc1cc2n(n1)CCN(C(=O)N(C)C)C2 | -0.664 | 1.39 | -1.68 | -4.18 | -4.96 | 3.97 | 15.3 | 6.29 | 3.16 | 2.56 | -1.68
7 | COc1ccc(F)c(CN2CCC(c3cc(O)nc(C)n3)C2)c1 (stereo not given) | -8.36 | 23 | -0.897 | -0.78 | 5.93 | -3.94 | 15.3 | 11.7 | 5.38 | 14.3 | -15
8 | CCc1nnc(CN(C)c2nc(C(C)C)nc3c2cnn3C)o1 | 3.23 | 4.17 | 6.88 | -0.661 | -3.6 | 2.21 | 16.8 | -1.37 | -2.1 | 2.56 | 1.23
9 | COc1cc(C)sc1C(=O)N1CC(c2cccnc2)C1 | -4.73 | 2.7 | 4.4 | -2.39 | -3.86 | -1.91 | 9.65 | -1.77 | 1.59 | 9.76 | -1.11
10 | Cc1nc(CN2CCOC(c3nc(C(C)C)n[nH]3)C2)oc1C (stereo not given) | -1.29 | 5.06 | 3.22 | 7.38 | 2.74 | 2.66 | 1.72 | -4.74 | 3.45 | 8.86 | -3.77
11 | Cc1nonc1C(=O)N1CCCC(c2ncncc2-c2ccncc2)C1 (stereo not given) | -5.71 | 8 | 11.1 | 2.77 | -0.591 | 0.699 | 3.08 | -1.27 | 5.32 | 8.97 | -4.88
12 | COCCOc1ccc(NC(=O)N2CCCC2c2cc(C)no2)cn1 (stereo not given) | -4.97 | 0 | 0.449 | 5.01 | -0.686 | -1.05 | 5.74 | 9.34 | 5.71 | 2.35 | -14.1
13 | Cn1cc(CN2CCn3cc(CNC(=O)C4CCC4)nc3C2)cn1 | -3.67 | 5.33 | 4.55 | 2.73 | -0.386 | -31 | 7.69 | 0.15 | 7.29 | 12.5 | -8.18
14 | O=C(c1ccncc1)N1CCC(O)(Cn2ccc3ccncc32)CC1 | -2.15 | 6.76 | 7.19 | -2.13 | -3.75 | 0.232 | 17.9 | -0.964 | 4.3 | 9.09 | -10.5
15 | CC(C)(C)NC(=O)CNC(=O)CCc1ccccc1Br | -3.98 | 15.3 | -5.91 | 3.62 | 4.37 | 23.4 | 21.8 | -3.55 | 6.32 | 7.69 | -2.98
16 | CN1CCC(c2cccc(Cc3ccc(F)cc3)n2)CC1 | -4.16 | -1.35 | 11.1 | -2.02 | 0.395 | -6.26 | 6.08 | 2.47 | 2.15 | -1.3 | -7.17
17 | CCC(O)CN1CCN(C(=O)c2ccnc(N(C)C)c2)CC1 (stereo not given) | -1.16 | 5.41 | -5.16 | 13 | 6.37 | 14.3 | 4.83 | -0.0962 | 1.59 | 12.2 | -4.75
18 | CCNc1cc2c(nn1)CCN(C(=O)c1ccc3cc[nH]c3c1)C2 | -5.7 | 5.26 | 1.7 | 1.43 | 6.96 | -2.3 | 1.34 | -2.63 | 8.33 | 19.5 | -7.29
19 | Cc1c(C)n(-c2ccccn2)c2nc3c(c(N)c12)CCCC3 | -1.37 | -14.7 | 7.92 | 7.22 | -3.34 | -10 | 25.1 | 5.7 | 1.06 | -51.3 | -7.7
20 | COc1cccc(CN2CCN(C(=O)CN3CCOCC3)CC2)n1 | 0.629 | -10.5 | -3.06 | 3.57 | 4.76 | 3.6 | 4.99 | 7.19 | 2.46 | 6.17 | 2.89
